The structures appear in SMILES notation. Activity calls are given as the source filed them. Rule for the calls: active = hit-call score of the fitted dose curve at least 0.9, where 1 is the maximum; inactive = score below 0.9.

We go through 40 molecules from PubChem BioAssay (EPA / NIEHS).

A short description of this assay: BSK_3C_uPAR: BioMAP Diversity Plus: 3C Assay for Urokinase-type plasminogen activator receptor (uPAR) Biomarker Activity (AID 2282998). As to conditions: BioMAP 3C HUVEC, uPAR biomarker ELISA; actives raise or lower the signal. On the procedure:
BSK_3C is a cell-based, multiplexed-readout assay that uses umbilical vein endothelium, a human vascular primary cell, with measurements taken at 24 hours after chemical dosing in a 96-well plate.BSK_3CAR is an assay component measured in the BSK_3C assay. It measures uPAR antibody related to regulation of gene expression using ELISA technology.Data from the assay component BSK_3CAR was analyzed into 1 assay endpoint. This assay endpoint, BSK_3CAR, was analyzed with bidirectional fitting relative to DMSO as the negative control and baseline of activity. Using a type of binding reporter, gain or loss-of-signal activity can be used to understand changes in the signaling as they relate to the gene PLAUR. Furthermore, this assay endpoint can be referred to as a primary readout, because this assay has produced multiple assay endpoints where this one serves a signaling function. To generalize the intended target to other relatable targets, this assay endpoint is annotated to the cytokine intended target family, where the subfamily is plasmogen activator.
The levels of cell surface (or secreted, indicated by the prefix "s") biomarker endpoints were measured by ELISA. Overt cytotoxicity to cells in confluent adherent cultures (all systems other than the BT system) was assessed by measuring total protein levels using sulforhodamine B (SRB) staining in parallel cultures at the time of biomarker measurements, indicated as SRB endpoints. For proliferation assays for adherent cell types, individual cell types are cultured at sub-confluence and relative cell numbers quantified by SRB staining at time points optimized for each system (48 h: 3C and CASM3C systems; 72 h: BT and HDF3CGF systems; 96 h: SAg system). SRB was performed by staining cells with 0.1% SRB after fixation with 10% TCA and reading wells at 560 nm.Viability and proliferation of PBMC (T cells) was quantified by Alamar Blue reduction for the SAg and BT systems. For PBMC viability (referred to as PBMC Cytotoxicity within the assay endpoint names), cells were plated (75,000/well in a 96-well plate) and then chemical samples added for 1 h before addition of activators, SEB and TSST-1 (20 ng/mL final concentration each). Cells were incubated for 90 h. Then, Alamar Blue (20 uL/well) (Invitrogen, Cat DAL1100) was added for 6 h, and the plates were read with a fluorescence microplate reader at 546/580 nm (excitation/emission). For PBMC proliferation, cells were plated and activated as above but incubated for only 16 h prior to addition of Alamar Blue. Plates were read after 6 h.
(In general: In an ELISA, binding on a coated surface is turned into a signal by an enzyme label.)
As to `Cn1cnc2c1c(=O)[nH]c(=O)n2C`, the outcome was inactive. With `CO[C@@H]1COCC[C@@H]1N[C@@H]1CC[C@@](C(=O)N2CCc3ncc(C(F)(F)F)cc3C2)(C(C)C)C1`, the result was inactive. For `N[C@@H](Cc1c[nH]c2ccccc12)C(=O)O`, the outcome was inactive. `COC(=O)CCCC(=O)OC`: the result was inactive. In the case of `NC=O`, the outcome was inactive. On to `CC(=O)O[C@]1(C(C)=O)CC[C@H]2[C@@H]3C=C(Cl)C4=CC(=O)[C@@H]5C[C@@H]5[C@]4(C)[C@H]3CC[C@@]21C`, for which the outcome was inactive. Take `COc1ccc(C(=O)Nc2nc3ccccc3c(NCc3ccccc3)c2C#N)cc1`: the outcome was inactive. For `COC(=O)CCC(=O)OC`, the result was inactive. As for `O=C1CCCCC1`, the outcome was inactive. In the case of `O=C1c2c(O)cccc2Cc2cccc(O)c21`, the result was inactive. As to `CN(C)CCCN(C)CCCN(C)C`, the outcome was inactive.

In the case of `CCc1cc(C2=C(C(=O)O)N(c3ccccc3C(F)(F)F)S(=O)(=O)c3ccccc32)cc2c1OCO2`, the AC50 was 33.7 µM (active).

Regarding `Oc1ccccc1O`, the result was inactive. Regarding `CCc1nc(N)nc(N)c1-c1ccc(Cl)cc1`, the outcome was inactive. For `C#CC(O)C(CC)CCCC` (stereo not given), the outcome was inactive.

`Oc1ccc(O)cc1`: the result was inactive.

`Nc1nc(=S)c2[nH]cnc2[nH]1`: the result was inactive. Same read-out and setting: the value for `CC(=O)CC(c1ccccc1)c1c(O)c2ccccc2oc1=O` (stereo not given) was “inactive”. Turning to `Cc1ccc(-c2cc(C(F)(F)F)nn2-c2ccc(S(N)(=O)=O)cc2)cc1`, the AC50 was 24.6 µM (active). Turning to `CCCC[C@H]1CN(CC2CCOCC2)C(=O)OC12CCN(C1(C)CCN(C(=O)c3c(C)ncnc3C)CC1)CC2`, the outcome was inactive. In the case of `CC(=O)OC1CC(C)OC(C)O1` (stereo not given), the outcome was inactive.

For the molecule `C/C=C/C=C/C(=O)O`, the result was inactive. On to `Cc1cc(SC2=C(O)C[C@@](CCc3ccc(N)cc3)(C(C)C)OC2=O)c(C(C)(C)C)cc1CO`, for which the result was inactive.

Regarding `CC(=O)OCC(COC(C)=O)OC(C)=O`, the result was inactive. For the molecule `CCCCC(CC)COP(=O)(OCC(CC)CCCC)OCC(CC)CCCC` (stereo not given), the AC50 is 12.5 µM (active). As to `CCCCc1nc2cccnc2n1Cc1ccc(-c2ccccc2-c2nnn[nH]2)cc1`, the outcome was inactive.

Take `CC(C)(O)c1ccc(CNC(=O)c2cccnc2Oc2ccc(F)cc2)cc1`: the outcome was inactive. As for `CC(C)OC(=O)C(C)(C)Oc1ccc(C(=O)c2ccc(Cl)cc2)cc1`, the concentration at half-maximal activity (AC50) is 30.6 µM (active). With `CCCCCCCCCCCCCCOS(=O)(=O)O`, the outcome was inactive. Consider `CCCCCCC(CCCCCCCCCCC(=O)OCC(COC(C)=O)OC(C)=O)OC(C)=O` (stereo not given), for which the outcome was inactive. The same measure, in the same setting: with `CCCCCCCCCC[N+](C)(C)[O-]` the entry was “inactive”. For the molecule `CN(C)CCCN1c2ccccc2Sc2ccc(Cl)cc21`, the concentration at half-maximal activity (AC50) was 25.1 µM (active). For `CC(=O)[C@@]1(O)CC[C@H]2[C@@H]3CCC4=CC(=O)CC[C@]4(C)[C@H]3CC[C@@]21C`, the outcome was inactive. Take `O=C(O)CN(CC(=O)O)CC(=O)O`: the outcome was inactive. With `O=Cc1ccccc1C=O`, the result was inactive. On to `COC(=O)[C@H]1[C@H]2C[C@@H]3c4[nH]c5cc(OC)ccc5c4CCN3C[C@H]2C[C@@H](OC(=O)c2cc(OC)c(OC)c(OC)c2)[C@@H]1OC`, for which the AC50 is 23.2 µM (active). As to `O=C(NS(=O)(=O)/C=C/c1cccs1)c1ccc(F)cc1Br`, the outcome was inactive. For the molecule `CC1=C(C)S(=O)(=O)CCS1(=O)=O`, the result was inactive. Same read-out and setting: with `CC1(C)C(=O)NC(=O)N1CO` the entry was “inactive”.

Consider `CC(C)c1cccc(C(C)C)c1`, for which the result was inactive.

As usually defined, the AC50 is the concentration at which the activity in the assay is half-maximal.
